Data published in PubChem BioAssay (NCI).
The panel holds about 83,000 compounds, 20% with a hit somewhere; the sample as a whole holds those more often.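 Compound tested at a single concentration for 48 hours in 96-well plates; a percent growth value below 10 was scored as active.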 Calls of active or inactive are those of the source.

Tests used:
Test in all cases: NCI-60 one-dose screen, 48 h (100 = growth as untreated, 0 = no growth, -100 = all killed)
Details in all cases: 10 µM unless noted
EKVX NSCLC = test system: EKVX NSCLC
SN12C renal = test system: SN12C renal
UO-31 renal = test system: UO-31 renal
TK-10 renal = test system: TK-10 renal
ACHN renal = test system: ACHN renal
CAKI-1 renal = test system: CAKI-1 renal
A498 renal = test system: A498 renal
CCRF-CEM leukemia = test system: CCRF-CEM leukemia
MOLT-4 leukemia = test system: MOLT-4 leukemia

Measured: growth

Cn1c(=O)c(F)c(Nc2ccc(I)cc2F)c2c(=O)n(C[C@@H](O)CO)cnc21
active: A498 renal -30.7%
inactive: EKVX NSCLC 46.6% | SN12C renal 40.1% | UO-31 renal 22.8% | TK-10 renal 41.2% | ACHN renal 50.7% | CAKI-1 renal 41.7% | CCRF-CEM leukemia 66.8% | MOLT-4 leukemia 73.7%

O=C1NC(=O)C(c2cnc3ccccn23)=C1c1cn2c3c(cc(F)cc13)CN(C(=O)N1CCCCC1)CC2
inactive: EKVX NSCLC 68.6% | SN12C renal 63.2% | UO-31 renal 28.8% | TK-10 renal 56.1% | ACHN renal 39.7% | CAKI-1 renal 43.5% | CCRF-CEM leukemia 27.9% | MOLT-4 leukemia 12.1%
active: A498 renal -10.5%

O=C(Cc1ccc(/C=C/C(=O)c2ncc[nH]2)cc1)Nc1ccc(Br)cc1
active: SN12C renal 9.91% | UO-31 renal -40% | ACHN renal 2.05% | CCRF-CEM leukemia 6.63% | MOLT-4 leukemia 2.86%
inactive: EKVX NSCLC 38.6% | TK-10 renal 75.5% | CAKI-1 renal 32.5% | A498 renal 73.5%

Cc1csc(-c2nnc(Nc3ccc(Oc4ncccc4-c4ccnc(N)n4)cc3)c3ccccc23)c1
inactive: EKVX NSCLC 64.8% | SN12C renal 52.1% | UO-31 renal 32.4% | TK-10 renal 39.7% | ACHN renal 38.8% | CAKI-1 renal 50.8% | A498 renal 56.1% | CCRF-CEM leukemia 25.1% | MOLT-4 leukemia 32.3%

COc1cc(NC2CCC(=O)N2c2ccc(Cl)cc2Cl)cc(OC)c1OC (stereo unspecified)
inactive: EKVX NSCLC 100% | SN12C renal 109% | UO-31 renal 94.5% | TK-10 renal 104% | ACHN renal 110% | CAKI-1 renal 95.7% | A498 renal 89.2% | CCRF-CEM leukemia 90.5% | MOLT-4 leukemia 96.2%

CC(C)c1cc(CNc2nc(Nc3cc(C4CC4)[nH]n3)cc(N3CCN(C)CC3)n2)on1
active: EKVX NSCLC 7.39% | SN12C renal 9.72% | UO-31 renal -2.19% | TK-10 renal -16.4% | ACHN renal 8.49% | CAKI-1 renal 4.85% | A498 renal -78.5% | CCRF-CEM leukemia 8.07% | MOLT-4 leukemia 0.889%

O=C(Nc1cn[nH]c1-c1nc2ccc(CN3CCOCC3)cc2[nH]1)NC1CC1
inactive: EKVX NSCLC 68.5% | SN12C renal 17% | TK-10 renal 44% | ACHN renal 36.1% | CAKI-1 renal 23.2% | CCRF-CEM leukemia 13.9%
active: UO-31 renal -22.1% | A498 renal -15.5% | MOLT-4 leukemia -5.45%

CCCCN1C(=O)c2cccc3c(-c4ccc5c(c4)ncn5C4CCCCC4)ccc(c23)C1=O
inactive: EKVX NSCLC 99.8% | SN12C renal 105% | UO-31 renal 82.1% | TK-10 renal 102% | ACHN renal 107% | CAKI-1 renal 93.7% | A498 renal 118% | CCRF-CEM leukemia 113% | MOLT-4 leukemia 94.7%

CS(=O)(=O)N1CCc2c(-c3cnc(N)nc3)nc(N3CCOCC3)nc21
inactive: EKVX NSCLC 10.2% | CCRF-CEM leukemia 22.2%
active: SN12C renal 8.6% | UO-31 renal -21.8% | TK-10 renal -21.4% | ACHN renal 0.427% | CAKI-1 renal -8.15% | A498 renal -49.9% | MOLT-4 leukemia 9.81%

COCc1c(-c2ccc(NC(=O)Nc3cc(C(F)(F)F)ccc3F)c(F)c2)c2c(N)ncnn2c1CN1CCOCC1
active: EKVX NSCLC -25.4% | SN12C renal -10.8% | UO-31 renal -20% | TK-10 renal -43% | ACHN renal -1.81% | CAKI-1 renal -11.4% | A498 renal -64.3% | CCRF-CEM leukemia 5.76% | MOLT-4 leukemia -5.86%

CCN(CCO)CCCOc1ccc2c(Nc3cc(CC(=O)Nc4cccc(F)c4)[nH]n3)ncnc2c1
inactive: EKVX NSCLC 51.8% | SN12C renal 46.9% | UO-31 renal 50.4% | TK-10 renal 31.5% | ACHN renal 48.9% | CAKI-1 renal 35.4% | A498 renal 47.4% | CCRF-CEM leukemia 40.3% | MOLT-4 leukemia 36.3%

CC(C)(C)OC(=O)N1CCC(O)[C@@H](O[Si](c2ccccc2)(c2ccccc2)C(C)(C)C)[C@H]1/C=C/c1ccccc1 (stereo partly specified)
inactive: EKVX NSCLC 40.7% | SN12C renal 73% | UO-31 renal 39.1% | TK-10 renal 66.1% | ACHN renal 41.1% | CAKI-1 renal 45.3% | A498 renal 68.2% | CCRF-CEM leukemia 46.4% | MOLT-4 leukemia 28%

COC[C@@H](C)n1c(C2CCOCC2)nc2c1C1C=C(OC)C(c3c(C)noc3C)=CC1N=C2 (stereo partly specified)
active: TK-10 renal 6.38%
inactive: EKVX NSCLC 56.9% | SN12C renal 64.9% | UO-31 renal 13.2% | ACHN renal 41.2% | CAKI-1 renal 41% | A498 renal 18.6% | CCRF-CEM leukemia 50.8% | MOLT-4 leukemia 59%

Cc1cc(C(=O)NOCCO)c(Nc2ccc(I)cc2F)n(C)c1=O
active: A498 renal -14%
inactive: EKVX NSCLC 56.7% | SN12C renal 68.3% | UO-31 renal 46.3% | TK-10 renal 48% | ACHN renal 64.3% | CAKI-1 renal 40.6% | CCRF-CEM leukemia 85% | MOLT-4 leukemia 83.7%

COc1cc2c(Nc3ccc(Br)cc3F)ncnc2cc1OCC1CCN(C)CC1
inactive: EKVX NSCLC 35.4% | SN12C renal 16.9% | CCRF-CEM leukemia 14.5% | MOLT-4 leukemia 18.1%
active: UO-31 renal -88.3% | TK-10 renal -4.33% | ACHN renal 9.47% | CAKI-1 renal 0.316% | A498 renal -71.1%

O=C1C=CC2(NN=C(c3ccccc3)N2c2cccc(Cl)c2)C(Cl)=C1 (stereo unspecified)
inactive: EKVX NSCLC 67.5% | SN12C renal 84.4% | UO-31 renal 51.5% | TK-10 renal 100% | ACHN renal 63.7% | CAKI-1 renal 79.8% | A498 renal 83.4% | CCRF-CEM leukemia 41.6% | MOLT-4 leukemia 39.2%

C=CCN1C(=O)c2cccc3c(-c4ccc5c(c4)ncn5C4CCCCC4)ccc(c23)C1=O
inactive: EKVX NSCLC 52.9% | SN12C renal 61.5% | UO-31 renal 34.5% | TK-10 renal 69.9% | ACHN renal 55.3% | CAKI-1 renal 52.2% | A498 renal 76.9% | CCRF-CEM leukemia 33%
active: MOLT-4 leukemia 5.4%

Cc1ccc(Nc2nccc(N(C)c3ccc4c(C)n(C)nc4c3)n2)cc1S(N)(=O)=O
active: UO-31 renal -2.51% | A498 renal -57% | MOLT-4 leukemia 5.93%
inactive: EKVX NSCLC 25.7% | SN12C renal 25.7% | TK-10 renal 21.2% | ACHN renal 25.8% | CAKI-1 renal 15.1% | CCRF-CEM leukemia 34%

COc1cc2c(cc1O)c(=O)n(CCN(C)C)c1c3cc4c(cc3ncc21)OCO4
active: EKVX NSCLC 9.22% | SN12C renal -5.86% | UO-31 renal -46.8% | TK-10 renal -45.5% | ACHN renal -61.8% | CAKI-1 renal -10.2% | A498 renal -59.8% | CCRF-CEM leukemia -11.3% | MOLT-4 leukemia -15.9%

CN1CCN(CCCOc2cccc3nc(Nc4ccc(Cl)c(C(F)(F)F)c4)ccc23)CC1
active: TK-10 renal -66.5% | ACHN renal -69.3% | CCRF-CEM leukemia -24.7% | MOLT-4 leukemia -57.6%
inactive: EKVX NSCLC 44.5% | SN12C renal 28.3% | UO-31 renal 28.6% | CAKI-1 renal 48.9% | A498 renal 30.8%

NC(=O)Nc1cc(-c2cccc(F)c2)sc1C(=O)N[C@H]1CCCNC1
active: EKVX NSCLC 4.42% | SN12C renal -5.05% | UO-31 renal -95.4% | TK-10 renal -66.3% | ACHN renal 3.94% | CAKI-1 renal -82.3% | A498 renal -83.7% | CCRF-CEM leukemia 4.63% | MOLT-4 leukemia 2.79%

O=c1sn(-c2cccc3ccccc23)c(=O)n1Cc1ccccc1
inactive: EKVX NSCLC 108% | SN12C renal 94.8% | UO-31 renal 86.3% | TK-10 renal 95.5% | ACHN renal 106% | CAKI-1 renal 99% | A498 renal 102% | CCRF-CEM leukemia 64.9% | MOLT-4 leukemia 39.1%

O=C1CCC(=O)CC1
inactive: EKVX NSCLC 98.8% | SN12C renal 90% | UO-31 renal 86.4% | TK-10 renal 96.4% | ACHN renal 109% | CAKI-1 renal 96.5% | A498 renal 104% | CCRF-CEM leukemia 98.1% | MOLT-4 leukemia 101%

CC[C@H](CO)Nc1nc(NCc2ccccc2)c2ncn(C(C)C)c2n1
inactive: EKVX NSCLC 72.3% | SN12C renal 73.4% | UO-31 renal 55.4% | TK-10 renal 92.4% | ACHN renal 46.8% | CAKI-1 renal 48% | A498 renal 71.3% | CCRF-CEM leukemia 65.9% | MOLT-4 leukemia 49.6%

Nc1ccc(S(=O)(=O)O)c2cc(S(=O)(=O)O)cc(O)c12
inactive: EKVX NSCLC 101% | SN12C renal 102% | UO-31 renal 107% | TK-10 renal 105% | ACHN renal 104% | CAKI-1 renal 100% | A498 renal 107% | CCRF-CEM leukemia 102% | MOLT-4 leukemia 101%

COc1ccc(-c2ccc3ncc4c(c3c2)n(-c2ccc(N3CCNCC3)c(C(F)(F)F)c2)c(=O)n4C)cn1
active: EKVX NSCLC -77.1% | SN12C renal -80.7% | UO-31 renal -90.9% | TK-10 renal -90.2% | ACHN renal -97.5% | CAKI-1 renal -94.8% | A498 renal -79.2% | CCRF-CEM leukemia -47.1% | MOLT-4 leukemia -50.8%

COc1cc2ncnc(Nc3ccc(O)cc3)c2cc1OC
inactive: EKVX NSCLC 66.3% | SN12C renal 62.2% | UO-31 renal 36.8% | ACHN renal 31.1% | CAKI-1 renal 43.4% | A498 renal 81.3% | CCRF-CEM leukemia 77.7% | MOLT-4 leukemia 75.3%
active: TK-10 renal 2.22%

C=CC(=O)Nc1cccc(Nc2nc(Nc3ccc(N4CCN(C(C)=O)CC4)cc3OC)ncc2C(F)(F)F)c1
active: EKVX NSCLC 1.17% | UO-31 renal -18.3% | TK-10 renal -24.6% | ACHN renal 5.26% | CAKI-1 renal -13.1% | A498 renal -47.1%
inactive: SN12C renal 20.7% | CCRF-CEM leukemia 19.2% | MOLT-4 leukemia 12.6%

C[C@@H](Oc1cc(-n2cnc3ccc(CN4CCN(C)CC4)cc32)sc1C(N)=O)c1ccccc1C(F)(F)F
inactive: EKVX NSCLC 38.9% | SN12C renal 15.6% | UO-31 renal 16.6% | TK-10 renal 52.2% | ACHN renal 31.1% | CAKI-1 renal 28.3%
active: A498 renal -23% | CCRF-CEM leukemia 6.03% | MOLT-4 leukemia -7.58%
